We go through three molecules from PubChem BioAssay (EPA / NIEHS).

Read-out in test [1]: Transforming growth factor beta 1 (TGFb1), TGFB1 (gene 7040)
Kind of test: BSK_KF3CT_TGFb1: BioMAP Diversity Plus: KF3CT Assay for Transforming growth factor beta 1 (TGFb1) Biomarker Activity (AID 2283072). The note with it: primary human keratinocytes with fibroblasts; actives raise or lower the signal. The procedure, abridged: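 Human keratinocyte/foreskin fibroblast co-culture; TGF-b1 measured by ELISA 24 h after dosing, fitted bidirectionally versus DMSO. Cytotoxicity checked in parallel cultures by total protein (SRB staining, 560 nm).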

Read-out in test [2]: Matrix Metallopeptidase 9 (MMP9), MMP9 (gene 4318)
Kind of test: BSK_KF3CT_MMP9: BioMAP Diversity Plus: KF3CT Assay for Matrix Metallopeptidase 9 (MMP9) Biomarker Activity (AID 2283074). Conditions: primary human keratinocytes with fibroblasts; actives raise or lower the signal. The procedure, abridged: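 Human keratinocyte and foreskin fibroblast co-culture exposed to chemicals for 24 h; MMP9 biomarker measured by ELISA, bidirectional fitting relative to DMSO; cytotoxicity tracked by SRB total protein staining in parallel cultures.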

Read-out in test [3]: CD40, CD40 (gene 958)
Kind of test: BSK_LPS_CD40: BioMAP Diversity Plus: LPS Assay for CD40 Biomarker Activity (AID 2283076). The note with it: primary human HUVEC with PBMC; actives raise or lower the signal. The procedure, abridged:
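ELISA readout of CD40 in HUVEC/PBMC co-culture (BSK_LPS system), 24 h post-dosing; bidirectional curve fit, DMSO baseline; parallel SRB total-protein staining for cytotoxicity.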

Read-out in test [4]: E-selectin (Homo sapiens) (UniProt P16581)
Kind of test: BSK_LPS_Eselectin: BioMAP Diversity Plus: LPS Assay for Eselectin Biomarker Activity (AID 2283077). The note with it: primary human HUVEC with PBMC; actives raise or lower the signal. The procedure, abridged: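 ELISA readout of E-selectin, 24 h post-dose, HUVEC + PBMC co-culture (LPS system). Gain or loss of signal vs DMSO baseline, bidirectional fit.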

The nature of test [5]: BSK_LPS_SRB: Viability Assessment in the BioMAP Diversity Plus: LPS Assay (AID 2283079).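 Also: total protein by sulforhodamine B absorbance as a cytotoxicity measure; measured one day after compound addition; fitted in both directions against DMSO so loss or gain of signal counts.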 Conditions: primary human HUVEC with PBMC. The procedure, abridged:
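HUVEC + PBMC co-culture, LPS-stimulated; compound 24 h. 10% TCA fix, 0.1% SRB stain, A560. Bidirectional fit vs DMSO.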

Read-out in test [6]: Interleukin-1 alpha (IL1a), IL1A (gene 3552)
In words: BSK_LPS_IL1a: BioMAP Diversity Plus: LPS Assay for Interleukin-1 alpha (IL1a) Biomarker Activity (AID 2283080). Conditions: primary human HUVEC with PBMC; actives raise or lower the signal. The procedure, abridged: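 HUVEC/PBMC co-culture, LPS system; 24 h after dosing; IL-1a by ELISA; gain or loss of signal fitted bidirectionally vs DMSO baseline.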

Read-out in test [7]: Monocyte Chemoattractant Protein-1 (MCP1), CCL2 (gene 6347)
Kind of test: BSK_LPS_MCP1: BioMAP Diversity Plus: LPS Assay for Monocyte Chemoattractant Protein-1 (MCP1) Biomarker Activity (AID 2283081). The note with it: primary human HUVEC with PBMC; actives raise or lower the signal. The procedure, abridged: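 ELISA read-out of MCP-1 after 24 h chemical dosing of a human umbilical vein endothelial cell/peripheral blood mononuclear cell co-culture stimulated with LPS. Gain or loss of signal fitted relative to DMSO controls.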

Test [8] in a line: BSK_LPS_PGE2: BioMAP Diversity Plus: LPS Assay for Prostaglandin E2 (PGE2) Biomarker Activity (AID 2283082). The note with it: primary human HUVEC with PBMC; actives raise or lower the signal. The procedure, abridged:
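HUVEC plus human PBMC co-culture stimulated with LPS; secreted PGE2 quantified by ELISA 24 h after chemical dosing. Activity fitted bidirectionally against DMSO baseline; parallel SRB staining (0.1% SRB after 10% TCA fixation, 560 nm) flags overt cytotoxicity.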

Read-out in test [9]: Macrophage colony-stimulating factor (MCSF), CSF1 (gene 1435)
In words: BSK_LPS_MCSF: BioMAP Diversity Plus: LPS Assay for Macrophage colony-stimulating factor (MCSF) Biomarker Activity (AID 2283083). Conditions: primary human HUVEC with PBMC; actives raise or lower the signal. The procedure, abridged: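 HUVEC + PBMC co-culture (human primary), 24 h post-dose; M-CSF by ELISA; gain/loss of signal fitted bidirectionally vs DMSO baseline.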

Read-out in test [10]: Tissue Factor, F3 (gene 2152)
Kind of test: BSK_LPS_TissueFactor: BioMAP Diversity Plus: LPS Assay for Tissue Factor Biomarker Activity (AID 2283084). The note with it: primary human HUVEC with PBMC; actives raise or lower the signal. The procedure, abridged:
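HUVEC/PBMC co-culture, LPS-activated; CD142 ELISA read 24 h post-dose; bidirectional curve fit vs DMSO negative control.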

Read-out in test [11]: Vascular cell adhesion molecule 1 (VCAM1), VCAM1 (gene 7412)
Kind of test: BSK_LPS_VCAM1: BioMAP Diversity Plus: LPS Assay for Vascular cell adhesion molecule 1 (VCAM1) Biomarker Activity (AID 2283086). Conditions: primary human HUVEC with PBMC; actives raise or lower the signal. The procedure, abridged: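 Human umbilical vein endothelial cells co-cultured with PBMC and stimulated with LPS; VCAM-1 measured by ELISA 24 h after dosing. Bidirectional curve fitting against DMSO baseline; cytotoxicity tracked in parallel by SRB total-protein staining.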

Read-out in test [12]: CD38, CD38 (gene 952)
In words: BSK_SAg_CD38: BioMAP Diversity Plus: SAg Assay for CD38 Biomarker Activity (AID 2283087). The note with it: primary human HUVEC with PBMC; actives raise or lower the signal. The procedure, abridged: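 Human HUVEC plus PBMC co-culture stimulated with superantigen; CD38 measured by ELISA 24 h after chemical dosing. Fluorescence read-out, bidirectional fit against DMSO; cytotoxicity tracked in parallel by SRB and Alamar Blue.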

Read-out in test [13]: CD40, CD40 (gene 958)
In words: BSK_SAg_CD40: BioMAP Diversity Plus: SAg Assay for CD40 Biomarker Activity (AID 2283088). The note with it: primary human HUVEC with PBMC; actives raise or lower the signal. The procedure, abridged: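 HUVEC/PBMC co-culture, 24 h post-dose; CD40 by ELISA, fluorescence intensity; bidirectional fit vs DMSO negative control.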

Read-out in test [14]: CD69, CD69 (gene 969)
In words: BSK_SAg_CD69: BioMAP Diversity Plus: SAg Assay for CD69 Biomarker Activity (AID 2283089). Conditions: primary human HUVEC with PBMC; actives raise or lower the signal. The procedure, abridged:
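ELISA, fluorescence read-out: CD69 on human umbilical vein endothelial cell + PBMC co-culture, 24 h post-dosing. Gain or loss of signal fitted bidirectionally against DMSO baseline.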

Read-out in test [15]: Monocyte Chemoattractant Protein-1 (MCP1), CCL2 (gene 6347)
In words: BSK_SAg_MCP1: BioMAP Diversity Plus: SAg Assay for Monocyte Chemoattractant Protein-1 (MCP1) Biomarker Activity (AID 2283090). The note with it: primary human HUVEC with PBMC; actives raise or lower the signal. The procedure, abridged: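 MCP-1 levels in the endothelial–PBMC SAg co-culture were quantified by ELISA at 24 h post-dosing; both increases and decreases versus DMSO scored. Cytotoxicity monitored by SRB total protein in parallel cultures.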

Read-out in test [16]: E-selectin (Homo sapiens) (UniProt P16581)
Kind of test: BSK_SAg_Eselectin: BioMAP Diversity Plus: SAg Assay for Eselectin Biomarker Activity (AID 2283091). The note with it: primary human HUVEC with PBMC; actives raise or lower the signal. The procedure, abridged: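 E-selectin ELISA readout at 24 h post-dosing in human umbilical vein endothelial cell/PBMC co-culture; gain or loss of signal fitted relative to DMSO baseline.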

Read-out in test [17]: urokinase plasminogen activator (uPA), PLAU (gene 5328)
Kind of test: BSK_KF3CT_uPA: BioMAP Diversity Plus: KF3CT Assay for urokinase plasminogen activator (uPA) Biomarker Activity (AID 2283075). Conditions: primary human keratinocytes with fibroblasts; actives raise or lower the signal. The procedure, abridged:
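Primary human keratinocyte/foreskin fibroblast co-culture exposed to chemical; uPA measured by ELISA at 24 h. Bidirectional fit versus DMSO, with parallel SRB total-protein staining for cytotoxicity.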

Read-out in test [18]: Interleukin-8 (IL8), CXCL8 (gene 3576)
Kind of test: BSK_LPS_IL8: BioMAP Diversity Plus: LPS Assay for Interleukin-8 (IL8) Biomarker Activity (AID 2283078). The note with it: primary human HUVEC with PBMC; actives raise or lower the signal. The procedure, abridged: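 HUVEC + PBMC co-culture, LPS-activated; test chemicals dosed, IL-8 read by ELISA at 24 h. Bidirectional curve fit vs DMSO baseline (gain or loss of signal).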

The source made the active and inactive calls. The calls were made as follows: active = hit-call score of the fitted dose curve at least 0.9, where 1 is the maximum; inactive = score below 0.9.

Sequence of E-selectin (Homo sapiens) (P16581 whole entry, looked up): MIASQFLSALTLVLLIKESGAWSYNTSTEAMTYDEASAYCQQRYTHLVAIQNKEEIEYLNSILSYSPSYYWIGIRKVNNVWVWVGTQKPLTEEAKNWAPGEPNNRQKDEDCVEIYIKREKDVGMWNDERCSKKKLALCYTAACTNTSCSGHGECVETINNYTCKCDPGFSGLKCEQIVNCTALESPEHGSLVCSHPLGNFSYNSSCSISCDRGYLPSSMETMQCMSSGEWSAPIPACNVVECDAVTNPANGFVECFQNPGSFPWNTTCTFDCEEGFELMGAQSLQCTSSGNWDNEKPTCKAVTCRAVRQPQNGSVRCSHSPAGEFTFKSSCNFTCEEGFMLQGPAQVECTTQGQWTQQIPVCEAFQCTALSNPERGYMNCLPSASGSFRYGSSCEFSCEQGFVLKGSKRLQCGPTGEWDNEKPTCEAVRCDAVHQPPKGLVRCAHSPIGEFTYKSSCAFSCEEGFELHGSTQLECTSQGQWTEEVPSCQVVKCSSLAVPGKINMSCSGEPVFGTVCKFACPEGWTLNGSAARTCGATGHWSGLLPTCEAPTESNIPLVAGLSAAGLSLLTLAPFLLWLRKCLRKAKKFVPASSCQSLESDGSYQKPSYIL

On to `CSC(=O)c1cccc2nnsc12`, for which the outcome in test [1], in test [2], in test [3], in test [4], in test [5] and in [6] was inactive. The outcome in test [7], in test [8], in test [9], in test [10], in test [11] and in test [12] was inactive. Besides, the outcome in test [13], in test [14], in test [15] and in test [16] was inactive.

Turning to `CC(C)(C)[C@@H](O)[C@@H](Cc1ccc(Cl)cc1)n1cncn1`, the outcome in test [1], in test [2], in test [3], in test [4], in test [5] and in test [7] was inactive. Further, the result in test [8], in test [9], in [10], in test [11], in test [12] and in test [13] was inactive. For the same molecule, the outcome in test [14] and in [15] was inactive. In addition, the figures for the concentration at half-maximal activity (AC50) in test [6] and in test [16] were 3.97 µM (active) and 8.51 µM (active), respectively.

On to `COC(=O)CSc1cc(N=c2sc(=O)n3n2CCCC3)c(F)cc1Cl`, for which the result in test [2], in [17], in test [3], in test [4], in [18] and in [5] was inactive. For the same molecule, the outcome in test [6], in test [7], in test [8], in [9], in test [10] and in test [11] was inactive. The outcome in test [12], in test [13], in [14], in [15] and in [16] was inactive.
